# High-throughput results (PubChem BioAssay)
# Shown are actives, neighbours in structure and some others; about 7.3% of the full set was active somewhere.
# Gal4-VP16 FLuc – inhibits Gal4-VP16 luciferase reporter, ROR gamma counter-screen; Drosophila S2 Gal4-VP16 UAS-luciferase, luminescence, 20 h; Potency, µM (top dose mostly 53.6 µM), for the others: top-dose activity, negative = inhibition, actives largely listed as inhibitors; 3.5% of 310,000 active;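 also: Gal4-VP16 expression switched on by copper sulfate through the metallothionein promoter; nearly all actives have a fitted effect of over 50% in size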
# Tau fibril FP – inhibitors of human tau fibril formation. P10636. K18 P301L tau heparin fibrillization, Alexa594 FP, 6 h. Potency, µM (doses to about 57.7 µM), for inactives: at the highest dose activity, negative = inhibition, actives largely listed as inhibitors. 0.39% of 280,000 active; also: nearly all actives have a fitted effect of over 55% in size
# Target sequence (P10636 561-689 P618L limits assumed): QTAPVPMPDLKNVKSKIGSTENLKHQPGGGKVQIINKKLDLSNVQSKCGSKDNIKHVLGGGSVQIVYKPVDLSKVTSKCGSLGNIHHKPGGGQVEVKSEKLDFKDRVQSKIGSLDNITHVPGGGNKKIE
#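 Quantitative HTS format: compounds meet 15 uM recombinant K18 P301L tau and Alexa 594-tau tracer in 100 mM sodium acetate pH 7; 20 uM heparin triggers fibrillization at 37 C over 6 hr; FP gives the signal.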
# RORg inh – blocks mouse ROR gamma transcriptional activity; P51450; Drosophila S2 Gal4-RORgamma UAS-luciferase reporter, 20 h; Potency, µM (highest dose often 53.6 µM), without a hit: at the highest dose activity change, negative = inhibition, actives largely listed as inhibitors; 5.4% of 310,000 active; AID 2551; also: nearly all actives have a fitted effect of over 60% in size
# Target sequence (P51450 whole entry, looked up, the tested form may be a part): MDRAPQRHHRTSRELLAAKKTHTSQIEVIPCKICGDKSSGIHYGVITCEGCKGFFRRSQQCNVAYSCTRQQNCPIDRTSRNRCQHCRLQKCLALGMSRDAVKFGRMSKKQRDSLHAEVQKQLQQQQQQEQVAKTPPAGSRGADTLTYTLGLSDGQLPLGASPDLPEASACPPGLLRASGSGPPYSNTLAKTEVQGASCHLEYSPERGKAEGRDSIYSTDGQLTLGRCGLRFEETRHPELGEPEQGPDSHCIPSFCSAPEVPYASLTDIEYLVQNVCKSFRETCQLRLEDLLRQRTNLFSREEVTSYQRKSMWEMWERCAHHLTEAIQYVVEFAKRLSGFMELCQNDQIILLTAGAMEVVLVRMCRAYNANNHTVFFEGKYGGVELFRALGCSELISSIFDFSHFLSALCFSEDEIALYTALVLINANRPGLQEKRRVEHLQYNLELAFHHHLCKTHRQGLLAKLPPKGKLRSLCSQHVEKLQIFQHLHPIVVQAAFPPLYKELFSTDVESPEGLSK
#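 In this cell-based reporter format, copper sulfate (700 uM final) drives Gal4–ROR gamma fusion expression from a metallothionein promoter in Drosophila Schneider cells; compounds preincubated 1 hr, reporter read after 20 hr at ambient temperature.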
# Tau fluor counter – counter-screen for tau fibril formation inhibitors | AID 1463 | Potency, µM (doses to about 57.7 µM), for the others: at the highest dose activity change, negative = decrease | tau K18 P301L Alexa594 fluorescence, heparin fibrillization | 0.93% of 280,000 active; also: nearly all actives have a fitted effect of over 55% in size
#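 Human tau K18 P301L (15 uM unlabeled, 0.24 uM Alexa 594-labeled) in 100 mM sodium acetate pH 7 with 20 uM heparin, 6 hr at 37 C. ThT 30 uM added, 1 hr ambient; Alexa 594 FP and total fluorescence read at 555/632 nm.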
# Tau fibril ThT – inhibitors of human tau fibril formation, thioflavin T binding; P10636; recombinant tau K18 P301L (four-repeat tau fragment), heparin-induced fibrillization, ThT fluorescence; Potency, µM (doses to about 57.4 µM), inactives show at the top dose activity, negative = inhibition, actives largely listed as inhibitors; 2.1% of 270,000 active; also: nearly all actives have a fitted effect of over 55% in size
#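 Aggregation was driven by heparin (20 uM final) acting on recombinant tau […] bearing P301L in 100 mM sodium acetate pH 7; fibrils were detected with Thioflavin T.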
# Active calls of the source: *; ? = inconclusive; / = no result shown; [ ] = dose if it differs, or a comment. Calls follow the shape of the dose curve; as a rule, active = well fitted curve in the direction sought with a large enough effect; inconclusive = small, poorly fitted or top-dose-only effect, or another doubt; inactive = no such curve, though single readings can be large; an effect the other way counts as inactive or inconclusive. % is scaled to controls: 0 for no effect and ±100 for the full control effect; potency is read from the fitted curve at half-maximal effect.
SMILES,Gal4-VP16 FLuc,Tau fibril FP,RORg inh,Tau fluor counter,Tau fibril ThT
Cc1ccc(C(=O)ONC(=O)c2ccc(Cl)cc2)cc1[N+](=O)[O-],?,/,-20%,/,/
COc1ccc(C2CC(=O)N3CN(C4CCCCC4)CSC3=C2C#N)c(OC)c1 (centres undefined),/,?,/,-22%,25µM*
CCc1c(-c2ccccc2)nc2nc(C)c(C)nn12,21%,8%,7%,-11%,2%
Cc1ccc(CNS(=O)(=O)c2ccc(CN3C(=O)c4cccnc4C3=O)s2)o1,3%,/,-1%,/,/
COc1ccccc1OCc1nc2ccccc2n1C,?,/,-29%,/,/
CO/N=C(\C(=O)N[C@@H]1C(=O)N2C(C(=O)[O-])=C(C[N+]3(C)CCCC3)CS[C@@H]12)c1csc(N)n1,9%[17 µM],/,9%[16.9 µM],/,/
Cc1ccccc1Nc1nc(N)nc(CCl)n1,2%,2%,-3%,-10%,-16%
CN(C)c1ncc2nc(-c3ccccc3)c(=O)n(C)c2n1,13%,/,23%,/,/
COc1ccc(S(=O)(=O)N2CCCOC2CNC(=O)C(=O)NCc2cccnc2)cc1 (centres undefined),-6%,/,13%,/,/
COc1cccc2sc(NN)nc12,22µM*,?,13µM*,28µM*[quencher],?
COCCCn1c(SCC(=O)N2CCOCC2)nc2ccccc2c1=O,2%,/,-6%,/,/
CCc1ccc(Nc2ccc(C(N)=O)cc2[N+](=O)[O-])cc1,-9%,12%,?,?,13µM*
CCc1cc2cc(C)cc(C)c2[nH]c1=S,-20%,-1%,7.1µM*,-11%,-18%
Cc1cc2cc(C(c3nnnn3Cc3ccco3)N3CCc4ccccc4C3)c(=O)[nH]c2cc1C (centres undefined),-2%,?,-9%,-24%,28µM*
COc1ccc(NC(=O)Cn2c(=O)c3cccn3c3ccccc32)cc1,/,18µM*,/,?,-9%
COc1ccccc1N1CCN(Cc2cc(Br)c(O)c3ncccc23)CC1,1.4µM*,6%,1.1µM*,?,?
Cc1c(C(=O)NCc2cccc(Br)c2)oc2ccc3c(c12)C(=O)CC(C)(C)O3,/,-3%,/,-24%,-8%
CC(=O)Nc1cccc(-c2csc(Nc3ccccn3)n2)c1,?,1%,24%,?,?
Cc1ccc(-c2nc3ccccc3[nH]2)s1,/,-8%,4%[0.365 µM],-5%,-10%
CC(=O)N/N=C/C1=CCC2CC1C2(C)C (centres undefined),-3%,-12%,-27%,-2%,-1%
Cc1ccc2c(c1)cc1c(=O)n(CC(=O)NCc3ccco3)nc(C)n12,/,0%,/,3%,1%
CCc1c(C)sc(NC(=O)c2cc(C(C)C)on2)c1C#N,-9%[10 µM],-2%,?,-20%,-17%
CCc1cc(C(=O)N/N=C/c2ccc(O)cc2)c2ccccc2n1,6%,/,5%,/,/
O=C(N/N=C/c1cn(-c2cccs2)nc1-c1ccccc1)c1ccccc1Cl,7.9µM*,?,3.5µM*,?,-9%
CN(C)S(=O)(=O)c1cccc(NC(=S)NC2CCCCC2)c1,12%,-5%,-40%,-5%,10%
SMILES,Gal4-VP16 FLuc,Tau fibril FP,RORg inh,Tau fluor counter,Tau fibril ThT
Cc1ccc2nc(CSc3nc(C)cc(C)c3C#N)[nH]c2c1,-6%,?,?,?,13µM*
Cn1cc(/C=N/NC(=O)COc2ccccc2[N+](=O)[O-])c2ccccc21,13µM*,15%,?,?,?
C[C@@H]1C(=O)OC2C[C@@]34[C@H]5C[C@@H](C(C)(C)C)[C@@]36C(O)C(=O)O[C@H]6O[C@@]4(C(=O)O5)[C@]21O (some centres undefined),-1%,-1%,-21%,0%,-5%
CS(=O)(=O)N(CC(=O)NCCSCc1ccccc1)c1cc(C(F)(F)F)ccc1Cl,/,4%,/,-20%,3%
CC(=O)Nc1ccc(/C(C)=N/Nc2nc(Nc3cccc4ccccc34)nc(N3CCOCC3)n2)cc1,11µM*,4%,5.6µM*,4%,3%
Cc1nnc(NC(=O)c2nc(S(=O)(=O)Cc3ccccc3)ncc2Cl)s1,13µM*,?,7.9µM*,-27%,?
COc1cc(NC(=O)COC(=O)CNS(=O)(=O)c2ccc(F)c(F)c2F)cc(OC)c1,-8%,-5%,8%,-15%,0%
Nc1ccc(C(=O)N/N=C\c2cc(N=Nc3cccc4ccccc34)ccc2O)cc1,5.6µM*,13%,1.6µM*,?,3.2µM*
Cc1nnc(N/N=C/c2ccc([N+](=O)[O-])cc2)n1N,-14%,-29%,?,-11%,?
CCCCS(=O)CC(O)CSc1nc(-c2ccc(OC)cc2)cc(-c2ccccc2)c1C#N (centres undefined),/,-7%,/,-19%,-4%
O=C(NNC(=O)c1ccccc1O)c1ccc(Cl)cc1,?,-2%,8.9µM*,-3%,-8%
CCCN(CCC)c1nc(N)nc(-c2cc(Cl)ccc2OC)n1,-11%,1%,16µM*,-5%,-10%
CCOc1ccc(/C=N/n2c(COc3ccccc3)n[nH]c2=S)cc1OC,-5%,/,-33%,/,/
CC(C)C(=O)Nc1nnc(CSCc2ccccc2F)s1,-1%,3%,22%,-6%,-4%
Cc1cc(C)nc(SCC(=O)N/N=C/c2cc(C)n(-c3ccccc3C)c2C)n1,-13%,6%,-17%,-21%,?
CC(C)c1ccc(/C=N/N2CCN(c3ccccn3)CC2)cc1,3%,-6%,33%,?,13µM*
CC1=C(c2ccc(NN=C(C#N)C#N)cc2)NNC(=O)C1,?,/,22µM*,/,/
CC1CN(C(=O)CCC(=O)N2CCOCC2)c2ccccc2O1 (centres undefined),-14%,/,-21%,/,/
Cc1ccc(CNS(=O)(=O)c2cc(C(=O)Nc3cccc(C(F)(F)F)c3)ccc2F)cc1,/,14µM*,/,?,22%
Cc1cccc(NC(=O)c2cc3ccccc3o2)c1,6.3µM*,-11%,22%,?,?
CN(C)c1ncc2nc(CCc3ccccc3)c(=O)n(CCC#N)c2n1,-3%,/,42%,/,/
S=C(N/N=C/c1ccco1)NC1CC2CCC1C2 (centres undefined),2.2µM*,/,0.56µM*,/,/
CCCCOc1ccc2c(c1)C(=O)c1cc(O)ccc1-2,?,?,8.9µM*,14µM*[quencher],11µM*
O=c1c2ncn([C@@H]3O[C@@H]4COP(=O)(O)O[C@H]4[C@H]3O)c2nc2[nH]c(-c3ccccc3)cn12,-7%,/,22%,/,/
Cc1c(C(=O)OCC(=O)NCC2CCCO2)cccc1[N+](=O)[O-] (centres undefined),-16%,3%,-18%,1%,-2%
CC(c1ccccc1)n1c(-c2ccc(Cl)cc2)n[nH]c1=S (centres undefined),6.3µM*,/,5.6µM*,/,/
Cc1ccc(CNc2nc3ccccc3n2C)cc1,?,/,10µM*,/,/
CCc1ccc(CNC(=O)CC2C(=O)NCCN2Cc2ccccc2F)nc1 (centres undefined),?,/,10µM*,/,/
